# Screening results from PubChem.
# POLI inh – blocks human DNA polymerase iota activity; Q9UNA4; Pol iota fluorescent replication assay, 10 min; Potency, µM (top dose mostly 115 µM), without a hit: at the top dose activity, negative = inhibition, actives largely listed as inhibitors; actives 1% (n = 390,000); AID 588590; further: potency means the concentration at half of the fitted maximal effect
#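 Fluorescent replication assay read twice, at 0 min and 10 min after adding 50 nM (final) substrate. Enzyme (10 nM) and compounds were first incubated 15 min at room temperature; enzyme-free buffer wells were negative controls.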
# POLH inh – DNA polymerase eta (human) inhibition | actives 1.2% (n = 390,000) | Potency, µM (titrated, usually from 114 µM), for inactives: at the highest dose activity change, negative = inhibition, most hits filed as inhibitors | AID 588591 | Q9Y253 | recombinant Pol eta, fluorescent DNA replication assay; further: potency means the concentration at half of the fitted maximal effect; on the % scale 0 is the no-effect control and ±100 the full control effect
#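 Fluorescent replication assay: 50 nM final substrate added after a 15 min room-temperature compound preincubation with 10 nM enzyme. Signal taken at 0 min and again at 10 min.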
# ALOX12 inh – inhibitors of human 12S-lipoxygenase ALOX12; Potency, µM (series often up to 108 µM), for the others: top-dose activity change, negative = inhibition, hits mostly inhibitors; actives 1.1% (n = 580,000); purified 12hLO, xylenol orange hydroperoxide absorbance; P18054; further: potency means the concentration at half of the fitted maximal effect; on the % scale 0 is the no-effect control and ±100 the full control effect
# Target sequence (P18054 whole entry, looked up): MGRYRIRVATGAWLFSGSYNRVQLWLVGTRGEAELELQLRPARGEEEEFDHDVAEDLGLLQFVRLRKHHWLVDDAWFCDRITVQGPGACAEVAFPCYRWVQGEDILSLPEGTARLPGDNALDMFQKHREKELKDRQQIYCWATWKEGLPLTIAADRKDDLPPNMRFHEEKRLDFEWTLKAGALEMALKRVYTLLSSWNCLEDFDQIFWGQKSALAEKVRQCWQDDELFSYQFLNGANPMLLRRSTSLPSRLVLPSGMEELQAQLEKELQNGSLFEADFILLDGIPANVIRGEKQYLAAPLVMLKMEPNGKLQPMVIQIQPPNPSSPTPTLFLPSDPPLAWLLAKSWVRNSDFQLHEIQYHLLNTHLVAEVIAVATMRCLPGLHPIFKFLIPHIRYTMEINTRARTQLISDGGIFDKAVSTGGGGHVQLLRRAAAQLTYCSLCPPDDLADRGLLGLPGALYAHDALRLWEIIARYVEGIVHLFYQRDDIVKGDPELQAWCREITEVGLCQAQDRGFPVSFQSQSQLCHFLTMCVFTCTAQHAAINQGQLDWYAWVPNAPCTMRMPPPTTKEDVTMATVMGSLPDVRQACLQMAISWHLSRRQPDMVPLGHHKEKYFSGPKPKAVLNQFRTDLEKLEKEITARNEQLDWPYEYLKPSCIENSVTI
#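 Purified human 12hLO (150 nM final) in 25 mM Hepes, 0.01% Triton X-100, pH 7.0 was preincubated 15 min at room temperature with compound. Then 40 uM arachidonic acid was added, 30 min. Hydroperoxide was read by Fe-XO absorbance ratio 573/405 nm.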
# POLB inh – inhibitors of human DNA polymerase beta; Pol beta primer extension/strand displacement, fluorescence kinetic; Potency, µM (doses to about 114 µM), for the others: at the top dose activity change, negative = inhibition, hits mostly inhibitors; actives 1.3% (n = 340,000); AID 485314; further: potency means the concentration at half of the fitted maximal effect; on the % scale 0 is the no-effect control and ±100 the full control effect
#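 Homogeneous kinetic assay of primer extension and strand displacement by 10 nM Pol beta, preincubated 15 min at room temperature with compound before 50 nM substrate (final) was added. Read at 0 and 10 min; four-parameter Hill fit.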
# POLK inh – DNA polymerase kappa (human) inhibition; Q9UBT6; purified Pol kappa, fluorescent DNA synthesis assay, 10 min; Potency, µM (highest dose often 107 µM), for the others: at the top dose activity, negative = inhibition, most hits filed as inhibitors; actives 0.53% (n = 400,000); AID 588579; further: potency means the concentration at half of the fitted maximal effect; on the % scale 0 is the no-effect control and ±100 the full control effect
#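 Kinetic fluorescence screen: compound preincubated 15 min RT with 10 nM enzyme; 50 nM substrate (final) initiates; reads at 0/10 min.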
# PI5P4Ka inh – inhibitors of human PI5P4K alpha; P48426; PI5P4Kalpha enzyme, ADP-Glo luminescence, 60 min; active compounds read low; max response, %; actives 1.2% (n = 330,000); active means max response of -50% or lower; inconclusive means between -30% and -50%; inactive means -30% or higher; further: value at the top dose of about 77 µM; on the % scale 0 is the no-effect control and ±100 the full control effect
#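 Controls without substrate or without enzyme flank wells where PI5P4Kalpha converts substrate using 5 microM ATP (final). Incubation lasts 60 minutes at room temperature; ADP formed is read by ADP-Glo luminescence.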
# * = called active by the depositor; ? = inconclusive; . = not tested or not shown; ! = not confirmed by another sample; [ ] = remark or other dose. The list is not random: actives were taken first. Their share in the collection is about 2.9%. Unless noted, the call rests on the fitted dose curve; in most records, active means well fitted inhibition curve with a large enough effect; inconclusive means small, poorly fitted or top-dose-only effect, or another doubt; inactive means no such curve, though single readings can be large or run the other way.
SMILES,POLI inh,POLH inh,ALOX12 inh,POLB inh,POLK inh,PI5P4Ka inh
O=C(Nc1ccc(N2CCOCC2)cc1)c1ccc2nc(-c3ccco3)c(-c3ccco3)nc2c1,-5%,-14%,-27%,0%,-25%,.
CC(=O)Nc1ccc(NC(=S)NC(=O)c2ccc(C(C)(C)C)cc2)cc1,.,.,.,.,-3%[19.4 µM],.
CCCCOc1ccc(-c2c(C(=O)Nc3ccccc3)c(C)[nH]c(=S)c2C#N)cc1,19%,-8%,?,0%,-12%,-53*
Cc1ncc(CN2CCCC(C(=O)Nc3ccc(-c4ccco4)cc3)C2)cn1 (configuration not stated),32µM*,?,4%,-2%,?,-1
Fc1ccc(-c2n[nH]c(=S)n2Cc2ccccc2)cc1,73%,-1%,.,21%,-18%,-3
CC1=NOC(=O)/C1=C/c1ccc(O)cc1,?,-16%,16µM*,-28%,-2%,-5
CCCCCc1ccc(-c2ccc(C3CCC(CCC)CC3)cc2)nc1 (configuration not stated),.,.,32%,.,.,.
NS(=O)(=O)Nc1c(Br)cc(Br)c2cccnc12,25µM*,.,.,.,-4%,.
N#Cc1nc(-c2ccc(Cl)cc2)oc1N1CCN(CCO)CC1,.,.,-18%,.,.,.
O=C(CN1CCN(c2ccc(F)cc2)CC1)N1CCC(Cc2ccccc2)CC1,-15%,-11%,?,-23%,-7%,.
Cc1cc(C(=O)Nc2ccc(C(=O)N(C)C)cc2)c2ccccc2n1,.,.,155%,.,.,.
CC(=O)C1=C(O)C(=O)N(CCc2c[nH]c3ccccc23)C1c1ccc(C)cc1 (configuration not stated),17%,-22%,?,-6%,-4%,1
COC(=O)c1cc(-c2ccco2)nc2ccccc12,.,.,14µM*,.,.,.
CCOc1ccc(CCNC(=O)Cn2c(=O)c3cccn3c3cccnc32)cc1,11%,-21%,-2%,100µM*,-15%,0
COC(=O)C(C)Sc1n[nH]c(=S)s1 (configuration not stated),13%,-20%,?,16%,9%,-72*
COc1cc2ccc(=O)oc2cc1O,5%,-8%,12%,.,16%,3
Clc1ccc(C2Nc3cccc4cccc(c34)N2)cc1,-12%,-20%,4.5µM*,-1%,-6%,-13
O=C(c1ccccc1)c1cc(Cl)ccc1N1C(=O)C=CC1=O,19%,-6%,7.9µM*,-15%,-6%,-66*
Cc1ccc(-c2cc(C(=O)NCc3ccccc3)[nH]n2)c(O)c1C,.,.,-14%,.,.,.
Cc1nc(CSc2ccc(Cl)cc2)cc(N2CCOCC2)n1,4%,-3%,0%,33%,-12%,5
COC(=O)CCCC1=CC2=CC(=O)C(C)(OC(=O)c3cccs3)C(=O)C2=CN1Cc1ccco1 (configuration not stated),?,?,?,50µM*,?,?
O=C(Cc1cc(=O)[nH][nH]1)N/N=C/C(Cl)=C/c1ccccc1,3.2µM*!,?,?,50µM*,-30%,?
CN(C)c1ccc(C(=O)OCC(=O)Nc2ccc(S(N)(=O)=O)cc2)cc1,?,?,59%,?,50µM*,3
Cc1cc(C)c2nc(SCC(=O)NCCC3=CCCCC3)cc(C)c2c1,20%,6%,16µM*,-1%,-4%,-2
COC(=O)C(C)Sc1nnc(CSc2ncccn2)n1-c1ccc(Cl)cc1 (configuration not stated),.,.,0%,.,.,.
CCN(C(=O)c1cc2sc3ccccc3c2s1)c1ccccc1,.,.,7.9µM*,.,.,.
CC(C)NC(=O)c1nc(-c2ccc(Cl)cc2Cl)c2ccccn12,.,.,-2%[6.33 µM],.,.,.
COc1ccccc1S(=O)(=O)N(C)C[C@@H]1Oc2cc(C#CCC(C)C)ccc2S(=O)(=O)N([C@H](C)CO)C[C@@H]1C,.,-23%,0%,.,.,2
